This note sets out measurements from PubChem BioAssay (NCI).

Test systems include NCI-H23 lung; NCI-H226 lung; NCI-H322M lung; HOP-62 NSCLC; NCI-H460 lung; HOP-92 NSCLC; NCI-H522 lung; A549/ATCC NSCLC; 786-0 renal; COLO 205 colon; DU-145 prostate; K-562 leukemia; MALME-3M melanoma; MDA-MB-231 breast; RXF 393 renal; SF-268 CNS; SF-295 CNS; SF-539 CNS; UACC-257 melanoma; M14 melanoma.
Experiment in all cases: NCI-60 one-dose screen, 48 h (100 = growth as untreated, 0 = no growth, -100 = all killed)
Conditions in all cases: 10 µM unless noted

The panel holds about 83,000 compounds, 20% with a hit somewhere; the sample as a whole holds those more often.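 Note: values are percent growth. 100 is the growth of untreated cells, values between 100 and 0 indicate rising inhibition; between -100 and 0 indicates cell death.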 A number with no mark means an inactive call. The source made the active and inactive calls. The calls were made as follows: active = growth percent below 10; inactive = the rest.

On to `CC([C@H]1CCC2C3CCC4C(=O)C(NC=O)=CC[C@]4(C)C3CC[C@@]21C)N(C)C` (stereo not given in full), for which the growth in the assay on NCI-H23 lung is 44.2%; in the assay on NCI-H226 lung it was 88.5%; in the assay with NCI-H322M lung it was 30.4%; in the assay with HOP-62 NSCLC, 74.2%; in the assay on NCI-H460 lung, -4.84% (active); in the assay with HOP-92 NSCLC it was 41.7%. Also, the growth with NCI-H522 lung is 96.1%; with A549/ATCC NSCLC, 45%; in the assay on 786-0 renal, 46.1%; in the assay on COLO 205 colon, -80.1% (active); in the assay on DU-145 prostate it was 59.5%; in the assay on K-562 leukemia, 15%. For the same compound, the growth in the assay with MALME-3M melanoma is -2.06% (active); in the assay with MDA-MB-231 breast, 11.2%; with RXF 393 renal, -53.3% (active); in the assay with SF-268 CNS, -3.89% (active); in the assay on SF-295 CNS it was 36.6%; in the assay with SF-539 CNS it was -45.6% (active). For the same compound, the growth in the assay on UACC-257 melanoma was -20.9% (active); in the assay on M14 melanoma it was -33% (active).
Regarding `COc1ccc(-c2conc2-c2ccccc2)cc1`, the growth is 29.1% in the assay with NCI-H23 lung; 70.5% in the assay on NCI-H226 lung; 46.3% in the assay with NCI-H322M lung; 42.4% in the assay with HOP-62 NSCLC; 7.41% (active) in the assay with NCI-H460 lung; 71.4% with HOP-92 NSCLC. Further, the growth was -6.84% (active) in the assay on NCI-H522 lung; 23.3% in the assay on A549/ATCC NSCLC; 27% in the assay with 786-0 renal; -7.37% (active) in the assay with COLO 205 colon; 11.5% with DU-145 prostate; 13.3% with K-562 leukemia. Besides, the growth in the assay on MALME-3M melanoma is 56.2%; in the assay with MDA-MB-231 breast, 11.6%; in the assay on RXF 393 renal it was -21.8% (active); in the assay with SF-268 CNS, 44.6%; in the assay with SF-295 CNS, 16.3%; in the assay with SF-539 CNS, -23.4% (active). For the same compound, the growth in the assay on UACC-257 melanoma is 71.5%; in the assay on M14 melanoma, 6.54% (active).
Regarding `C[N+]1=C(/C=C/c2ccc(O)c3ncccc23)C(C)(C)c2ccccc21`, the growth in the assay with NCI-H23 lung was 80.1%; in the assay on NCI-H226 lung, 15%; with NCI-H322M lung it was 97.4%; in the assay on HOP-62 NSCLC, 30%; with NCI-H460 lung, 32.8%; in the assay with HOP-92 NSCLC it was 87.1%. The growth with NCI-H522 lung is 51.9%; with A549/ATCC NSCLC, 17.9%; in the assay with 786-0 renal, 66.7%; with COLO 205 colon it was 35.7%; in the assay with DU-145 prostate, 85.2%; with K-562 leukemia it was 16.5%. Moreover, the growth in the assay with MALME-3M melanoma was 115%; in the assay with MDA-MB-231 breast, 64.6%; with RXF 393 renal, 32.5%; in the assay on SF-268 CNS, 81.8%; in the assay with SF-295 CNS, 72.9%; in the assay on SF-539 CNS, 25.9%. Moreover, the growth is 85.3% with UACC-257 melanoma and 67.5% in the assay on M14 melanoma.
Turning to `Cc1ccc(-c2nc(N3CCN(C(=O)Nc4ccc(Cl)c(C(F)(F)F)c4)CC3)c3ccccc3n2)cc1`, the growth with NCI-H23 lung is 78.1%; in the assay on NCI-H226 lung, 78.7%; in the assay on NCI-H322M lung it was 64.3%; in the assay on HOP-62 NSCLC, 79.2%; with NCI-H460 lung, 81.1%; in the assay with HOP-92 NSCLC, 82%. In addition, the growth was 69.9% with NCI-H522 lung; 64% in the assay with A549/ATCC NSCLC; 81.3% in the assay with 786-0 renal; 89.6% in the assay with COLO 205 colon; 86.6% in the assay with DU-145 prostate; 44.9% in the assay on K-562 leukemia. Moreover, the growth in the assay with MALME-3M melanoma is 105%; in the assay with MDA-MB-231 breast it was 61.3%; in the assay on RXF 393 renal, 68%; with SF-268 CNS it was 58.1%; in the assay on SF-295 CNS it was 78.2%; in the assay on SF-539 CNS, 87%. The results for the growth in the assay with UACC-257 melanoma and in the assay with M14 melanoma were 90.1% and 73.8%, respectively.
`CN(C)CCS(=O)(=O)Nc1cc(-c2ccc3ncc(C#N)c(Nc4ccc(F)c(Cl)c4)c3c2)cnc1Cl`: the growth with NCI-H23 lung was -28.5% (active); in the assay on NCI-H226 lung, -15.2% (active); with NCI-H322M lung, -54.5% (active); in the assay on HOP-62 NSCLC it was 0.0433% (active); with NCI-H460 lung it was 0.906% (active); in the assay on HOP-92 NSCLC, -17.9% (active). For the same compound, the growth in the assay on NCI-H522 lung is -39.8% (active); in the assay on A549/ATCC NSCLC, -30.5% (active); in the assay with 786-0 renal, -20.1% (active); with COLO 205 colon, -80.8% (active); in the assay with DU-145 prostate, -10.3% (active); with K-562 leukemia, 6.62% (active). Further, the growth is -50.5% (active) with MALME-3M melanoma; -39.5% (active) with MDA-MB-231 breast; -56% (active) with RXF 393 renal; -41% (active) in the assay with SF-268 CNS; -19% (active) with SF-295 CNS; -36.4% (active) with SF-539 CNS. For the same compound, the growth is -17.3% (active) in the assay on UACC-257 melanoma and -40.4% (active) with M14 melanoma.
Turning to `COc1ccc(C2=Nn3c(nnc3-c3cc(Cl)cc(Cl)c3Cl)SC2)cc1`, the growth in the assay with NCI-H23 lung is 3.14% (active); in the assay on NCI-H226 lung it was 64.8%; in the assay with NCI-H322M lung, 36.4%; with HOP-62 NSCLC it was -2.41% (active); with NCI-H460 lung, -18.9% (active); in the assay on HOP-92 NSCLC, 22.3%. Moreover, the growth in the assay with NCI-H522 lung was -17.8% (active); in the assay on A549/ATCC NSCLC, 21.9%; in the assay on 786-0 renal, 6.36% (active); with COLO 205 colon, -34.4% (active); with DU-145 prostate, 6.93% (active); with K-562 leukemia, 2.96% (active). In addition, the growth with MALME-3M melanoma is 37.2%; in the assay on MDA-MB-231 breast it was 10.3%; with RXF 393 renal, 14.4%; with SF-268 CNS it was 22.6%; in the assay with SF-295 CNS it was 0.025% (active); with SF-539 CNS, -8.32% (active). Further, the growth is 37% with UACC-257 melanoma and -45.3% (active) in the assay with M14 melanoma.
As for `COc1cc(OCc2cccc(-c3ccc(C(O)c4nccs4)cc3)c2C)cc(OC)c1CNCCNC(C)=O` (stereo not given), the growth in the assay with NCI-H23 lung is 98.1%; in the assay on NCI-H226 lung, 96.2%; in the assay on NCI-H322M lung, 99.1%; in the assay on HOP-62 NSCLC, 108%; in the assay with NCI-H460 lung it was 101%; with HOP-92 NSCLC, 81.8%. Also, the growth in the assay on NCI-H522 lung is 101%; in the assay with A549/ATCC NSCLC, 96.3%; in the assay on 786-0 renal, 102%; in the assay with COLO 205 colon, 104%; in the assay with DU-145 prostate, 111%; in the assay with K-562 leukemia, 77.2%. Besides, the growth was 86% with MALME-3M melanoma; 101% in the assay on MDA-MB-231 breast; 107% with RXF 393 renal; 97.5% in the assay with SF-268 CNS; 103% with SF-295 CNS; 101% in the assay on SF-539 CNS. Also, the growth was 99% with UACC-257 melanoma and 99.6% with M14 melanoma.
On to `N#Cc1c(Nc2cccc(Cl)c2)sc(C(=O)c2cc3cc(Cl)ccc3o2)c1N`, for which the growth is 77% in the assay on NCI-H23 lung; 94% in the assay on NCI-H226 lung; 113% in the assay with NCI-H322M lung; 107% with HOP-62 NSCLC; 46.7% in the assay on NCI-H460 lung; 8.1% (active) in the assay with HOP-92 NSCLC. The growth in the assay with NCI-H522 lung is 34.8%; with A549/ATCC NSCLC, 94.1%; in the assay with 786-0 renal, 96.9%; with COLO 205 colon, 89%; in the assay on DU-145 prostate it was 30.6%; in the assay with K-562 leukemia, 51.9%. Moreover, the growth with MALME-3M melanoma was 101%; in the assay on MDA-MB-231 breast, 75.6%; in the assay with RXF 393 renal, 105%; in the assay on SF-268 CNS it was 67.7%; in the assay on SF-295 CNS, 123%; in the assay on SF-539 CNS it was 84%. In addition, the growth in the assay on UACC-257 melanoma was 102%; in the assay on M14 melanoma, 105%.
